SW480 rerep – inducers of DNA re-replication in SW480 colon cancer cells; SW480 DNA re-replication, Hoechst DNA content imaging, 48 h; Potency, µM (doses to about 46.1 µM), without a hit: at the top dose re-replication activation, hits mostly activators; AID 624297; 1.8% of 340,000 active; further: potency means the concentration at half of the fitted maximal effect; % of control where 0% means no effect; nearly all actives have a fitted effect of over 55% in size
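Readout is total intensity of Hoechst-stained nuclei, excited at 405 nm and collected at 500-530 nm. Compound treatment lasted 48 hr at 37 C in 5% CO2 before staining.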
TDP1 cell noCPT – qHTS for Inhibitors of human tyrosyl-DNA phosphodiesterase 1 (TDP1): qHTS in cells in absence of CPT | DT40 Tdp1-/- hTDP1 cells, no CPT, ATP luminescence, 48 h | AID 686978, 2013 | Potency, µM (series often up to 46.2 µM), for the others: top-dose activity change, negative = growth inhibition, most hits filed as inhibitors | 15% of 420,000 active; further: potency means the concentration at half of the fitted maximal effect; on the % scale 0 is the no-effect control and ±100 the full control effect; nearly all actives have a fitted effect of over 55% in size
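Readout: luminescence from CellTiter-Glo after 30 min in the dark at RT. Cells: DT40 Tdp1-/- with stable hTDP1, 400/well. Exposure: compounds alone, ≥48 hr, 37 °C.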
MCF10A rereplic – inducers of DNA re-replication in MCF 10A breast cells; MCF 10A DNA re-replication, Hoechst nuclear intensity, 48 h; Potency, µM (highest dose often 46.1 µM), for the others: top-dose activity, positive = re-replication, actives largely listed as activators; 2.9% of 350,000 active; further: potency means the concentration at half of the fitted maximal effect; % of control where 0% means no effect; nearly all actives have a fitted effect of over 50% in size
Chronic BCR inh – chronic active BCR signaling inhibition. ABC-DLBCL IkBa-CBG/CBR reporter, luminescence ratio, 4 h. Potency, µM (highest dose often 46.1 µM), for inactives: at the highest dose activity change, negative = inhibition, most hits filed as inhibitors. 0.05% of 340,000 active. AID 493014; active means well fitted inhibition curve with a large enough effect in the signal ratio, with a control signal flat, not every such curve was filed as active; inconclusive means small, poorly fitted or top-dose-only effect, or effect the other way, or a change in a side signal; the % refers to the signal ratio;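 further: potency means the concentration at half of the fitted maximal effect; plate controls were basal doxycycline-induced cells for no effect and cells given 10 µM MG132 for full effect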
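TMD8 human ABC-DLBCL cells with doxycycline-inducible IκBα–green luciferase fusion and unfused red luciferase, in 0.5% FBS medium; compounds up to 46 uM, 4 h at 37C. Green/red luminescence ratio, filter-overlap corrected, fitted to concentration-response curves.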
TDP1 cell CPT – growth inhibition of DT40 Tdp1-/-;hTDP1 cells with camptothecin (screen for TDP1 inhibitors). chicken DT40 Tdp1-/-;hTDP1 cells + 20 nM CPT, ATP luminescence, 48 h. Potency, µM (doses to about 46.2 µM), for the others: at the highest dose activity change, negative = growth inhibition, hits mostly inhibitors. 12% of 420,000 active; further: potency means the concentration at half of the fitted maximal effect; on the % scale 0 is the no-effect control and ±100 the full control effect; nearly all actives have a fitted effect of over 55% in size
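Chicken DT40 Tdp1-/- cells stably complemented with human TDP1 were seeded at 400 cells/well in medium containing 20 nM camptothecin, exposed to pin-transferred compounds, and grown at 37 °C for at least 48 hr. Viability was read as ATP luminescence.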
IL-1B inflam inh – blocks inflammasome-driven IL-1 beta release | THP-1 LPS/ATP IL-1B secretion, AlphaLISA, 16 h; hits give low values | activity change, % at 57.5 µM | 4.7% of 360,000 active; in the data active means activity change below about -50%; inconclusive means mostly about -30% to -49%; further: on the % scale 0 is the no-effect control and ±100 the full control effect
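THP-1 cells pretreated 1 hr with compounds (up to 57.5 uM final), then stimulated with LPS (250 ng/mL final) plus ATP (1.25 mM final); secreted IL-1B measured by AlphaLISA after 16 hr, decreased signal indicating inhibition.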
Starred values were filed as active, the others as inactive; ? = inconclusive; / = no result shown; ! = not active in a repeat; [ ] = another dose, or the depositor's remark. Sampled rows, rich in hits. Any-hit rate of the full collection: about 19%. Unless noted, the call rests on the fitted dose curve; in most records, active means well fitted curve in the direction sought with a large enough effect; inconclusive means small, poorly fitted or top-dose-only effect, or another doubt; inactive means no such curve, though single readings can be large; an effect the other way counts as inactive or inconclusive.

SMILES | SW480 rerep | TDP1 cell noCPT | MCF10A rereplic | Chronic BCR inh | TDP1 cell CPT | IL-1B inflam inh
Cn1c(=S)[nH]c(=O)c2ncc(=O)[nH]c21 | -7.8% | 12.6% | -3.9% | ? | -1.0% | -1.3
CN1C(=O)c2ccccc2Sc2ccc(NC(=O)N3CCCC3)cc21 | -3.2% | ? | ? | 0.7% | ? | -14.7
COc1cccc(C2C([N+](=O)[O-])=C(N)Oc3cc(C)oc(=O)c32)c1 (centres undefined) | -3.0% | -4.1% | -4.6% | -4.3% | 0.8% | -1.3
Cc1[nH]c(=O)[nH]c(=O)c1S(=O)(=O)Nc1ccc(F)cc1Cl | -12.9% | -11.1% | 0.6% | 2.6% | 2.6% | -22.5
Cc1ccc(-c2noc(COc3ccc(Br)c(C)c3)n2)cc1 | / | -12.3% | / | / | -3.3% | /
O=C(NCCCN1CCOCC1)C(c1ccccc1)c1ccccc1 | 1.0% | 2.0% | 0.3% | 8.9% | -0.1% | -8.7
CCCOc1c(Br)cc(/C=N/O)cc1OC | 1.5% | ? | ? | / | -25.9% | -1.3
COc1cccc(N2CCN(C(=O)c3ccc(CS(=O)Cc4ccc(Cl)cc4)o3)CC2)c1 (centres undefined) | -1.7% | 18.4µM* | 7.4% | 0.4% | ? | -23.9
CC(=O)Nc1cccc(NC(=O)C(=O)c2cn(CC(=O)N3CCCC3)c3ccccc23)c1 | / | ? | / | / | ? | -2.1
Cc1ccc(S(=O)(=O)N2CCC(C(=O)NNC(=O)c3ccccc3O)CC2)cc1 | ? | 14.6µM* | ? | 18.9% | ? | 32.8
CCn1cc(C(=O)NC2CC(C)(C)Cc3c2cnn3-c2cccc(F)c2)cn1 (centres undefined) | 1.9% | 20.6µM* | 1.0% | -0.3% | 16.4µM* | 6.7
COc1ccccc1Cn1c(=S)[nH]c2ccc(Br)cc2c1=O | 3.8% | -7.8% | 2.1% | ? | 3.0% | 40.5
COc1ccccc1N1CCN(S(=O)(=O)CCNC(=O)CC2CCCCC2)CC1 | -6.0% | 16.4µM* | 11.3% | ? | 16.4µM* | -2.9
CCOc1ccc(NC(=O)CSc2ccc(-c3ccccn3)nn2)cc1 | -3.9% | ? | -3.9% | 8.7% | ? | 40.8
Cc1cc(C)cc(C(=O)N2CC(=O)Nc3ccccc32)c1 | 0.731µM* | 0.581µM* | ? | ? | 0.92µM* | 21.1
CCOc1ccc(C(C)NC(=S)NC2CCCCC2)cc1OCC (centres undefined) | -3.4% | ? | -1.4% | -4.5% | ? | 5.5
Cc1ccc(C(=O)O)cc1-c1ccc(/C=C2/NC(=O)N(c3ccccc3)C2=O)o1 | ? | -13.8% | 13µM* | ? | 1.2% | 18.6
COc1cc(OC)c2ccc(=O)oc2c1C(CCN1CCCC(C)C1)c1ccc(N(C)C)cc1 (centres undefined) | -12.8%[9.22 µM] | ? | 3.7% | -4.4% | 20.6µM* | -9.4
Cc1ccc(C2c3c(-c4ccccc4O)n[nH]c3C(=O)N2Cc2ccncc2)cc1 (centres undefined) | 18.4µM* | 23.1µM* | 7.31µM* | ? | ? | ?
CCCNC(=O)Cc1c(C)n(C(=O)c2ccc(Cl)cc2)c2ccc(OC)cc12 | 2.1% | ? | ? | ? | 20.6µM* | -0.2
O=C(O)Cc1ccc(N2N=C(c3ccccc3)CC2=O)cc1 | / | -3.8% | / | / | -9.1% | -13.1
Cc1nn(-c2ccccc2)c(C)c1C(=O)OCC(=O)Nc1ccccc1 | -1.4% | -26.7% | -0.8% | -13.8% | ? | -12.8
COc1ccc(-c2noc(CCC(=O)NCc3cc(Br)ccc3OC)n2)cc1 | 10.9% | 18.4µM* | 2.9% | / | ? | -89.6*
Clc1ccccc1N1CCN(c2ncnc3c2c(-c2ccccc2)cn3-c2ccccc2)CC1 | / | 20.6µM* | / | 4.3% | ? | /
CCN1C(=O)S/C(=C/c2cn(C)c3ccccc23)C1=O | ? | -20.2% | 5.3% | ? | -4.3% | -0.4
SMILES | SW480 rerep | TDP1 cell noCPT | MCF10A rereplic | Chronic BCR inh | TDP1 cell CPT | IL-1B inflam inh
O=C(c1ccc2c(Cl)c3c(nc2c1)CCCC3)N1CCN(c2cccc(C(F)(F)F)c2)CC1 | / | -11.6% | / | / | -9.0% | /
COC(=O)[C@@]12C[C@@H](CC(=O)NCCC(C)C)C(=O)N(CCc3ccc(OC)c(OC)c3)C1=CCC(C)(C)C2 | / | 20.6µM* | / | / | ? | /
C=C(C)Cn1c(SCC)nc2ccccc2c1=O | -5.4% | 10µM*! | ? | 21.0% | ? | 4.5
CCc1nn(CC(=O)NC(C)c2ccccc2)c(=O)c2cc3sccc3n12 (centres undefined) | / | -19.4% | / | / | -8.0% | /
CN(C)C(=O)COC(=O)c1ccccc1OCC(=O)Nc1ccc(SC(F)F)cc1 | 3.3% | 9.2µM* | 11.8% | -7.1% | ? | -21.1
Cc1ccccc1CSCc1ccc(C(=O)NCCCN2CCOCC2)o1 | -10.8% | 2.3% | 1.5% | -0.6% | -1.8% | 18.8
S=c1nc(COc2ccccc2)[nH]c2ccccc12 | -5.8% | ? | -1.6% | ? | ? | 2.7
CC(C)C1C(=O)N(Cc2cn(CC3CCCCC3)nn2)CCS(=O)(=O)N1Cc1ccc(-c2ccccc2)cc1 (centres undefined) | / | 4.11µM* | / | / | 13µM* | -18.8
COc1ccc(OCC(=O)Nc2nnc3n2CCS3)cc1 | / | -9.8% | / | / | -9.0% | /
N=c1c2c(-c3ccccc3)c(-c3ccccc3)n(Cc3ccco3)c2ncn1CCO | -4.7%[9.22 µM] | 6.51µM* | 10.3µM* | ? | 7.31µM* | ?
Cc1ccc(-c2nc3c(C)cc(Br)cn3c2Cc2ccsc2)cc1 | / | ? | / | / | 18.4µM* | 45.9
C=CCc1cc(/C=N/n2cnnc2)cc(OCC)c1O | -1.6% | ? | -1.0% | ? | 2.8% | 4.3
N=c1n(CCO)c2ccccc2n1CCOc1ccc(F)cc1 | / | -82.0% | / | / | 20.6µM* | /
CCn1c(O)c(N=NC(=O)c2ccc(CSc3nncn3C)cc2)c2ccccc21 | -9.8% | 14.6µM* | 13.3% | 0.0% | ? | 0.0
Cc1ccc(OC2CCN(C(=O)[C@H]3O[C@@H](n4ccc(N)nc4=O)[C@H](O)[C@@H]3O)CC2)cc1 | / | -4.2% | / | / | -0.3% | 13.9
NC(=O)N/N=C/c1sc(N2CCCCC2)nc1-c1cccs1 | 20.6µM* | ? | 23.1µM* | / | ? | 13.9
Cc1ccc(CNC(=O)C(=O)NCC(c2ccco2)S(=O)(=O)c2ccccc2)cc1 (centres undefined) | / | -4.1% | / | 18.0% | -4.6% | /
COc1ccc(C2CC(c3ccc4ccccc4c3)=NN2C(=O)CN2C(=O)CCC2=O)cc1 (centres undefined) | -1.4% | 23.1µM* | 6.5% | 3.5% | 25.9µM* | ?
